# Data published in PubChem BioAssay AID1159580 (chemical genetic matrix, 2015).
# Out of some 5,500 compounds screened, about 2,000 (36%) were called active. About 18% were inconclusive and are not listed. The list shows a part of the results. Values without a mark were called inactive. Cut-off read from the data, not from the text of the source: active = normalized growth mostly below about 0.91 (no sharp cut-off); inconclusive = no clear call, values can overlap the other calls; inactive = mostly above about 0.92.
# Assay: chemical genetic growth profiling, strain panel (AID 1159580);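 note: tested at 20 µM; growth read once vehicle control cultures reached saturation at 30 °C; 1 = growth at the plate median or of vehicle wells; lower values mean less growth of the strain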
# Details: S. cerevisiae deletion strains, growth OD
smiles,measurement,setting,value
CCCn1c(=O)c2[nH]c(-c3ccc(OCC(=O)NCCN)cc3)nc2n(CCC)c1=O,normalized growth,"locus YAL040C, strain CLN3, active compounds read low",1.05
same,normalized growth,"locus YCL061C, strain MRC1 (second series), active compounds read low",0.984
same,normalized growth,"locus YDR363W, strain ESC2, active compounds read low",0.983
same,normalized growth,"locus YER002W, strain NOP16, active compounds read low",0.986
same,normalized growth,"locus YJR075W, strain HOC1, active compounds read low",0.99
same,normalized growth,"locus YMR307W, strain GAS1, active compounds read low",1.01
same,normalized growth,"locus YNL128W, strain TEP1, active compounds read low",0.973
same,normalized growth,"locus YNL175C, strain NOP13, active compounds read low",0.98
same,normalized growth,"locus YNL197C, strain WHI3, active compounds read low",0.977
same,normalized growth,"locus YNL224C, strain SQS1, active compounds read low",0.999
same,normalized growth,"locus YNL322C, strain KRE1, active compounds read low",0.95
same,normalized growth,"locus YOR083W, strain WHI5 (second series), active compounds read low",0.984
same,normalized growth,"locus YPL055C, strain LGE1, active compounds read low",0.973
same,normalized growth,"locus YPL241C, strain CIN2, active compounds read low",0.985
CSc1cccc(N2C(=O)CC(c3c(Cl)cccc3Cl)CC2=O)c1,normalized growth,"locus YAR019C, strain CDC15, active compounds read low",0.99
same,normalized growth,"locus YBL105C, strain PKC1, active compounds read low",0.98
same,normalized growth,"locus YBR135W, strain CKS1, active compounds read low",0.987
same,normalized growth,"locus YBR136W, strain MEC1, active compounds read low",0.989
same,normalized growth,"locus YBR160W, strain CDC28, active compounds read low",0.989
same,normalized growth,"locus YDL017W, strain CDC7, active compounds read low",0.99
same,normalized growth,"locus YDL028C, strain MPS1, active compounds read low",0.997
same,normalized growth,"locus YDL101C, strain DUN1, active compounds read low",0.987
same,normalized growth,"locus YDL108W, strain KIN28, active compounds read low",0.988
same,normalized growth,"locus YDL132W, strain cdc53, active compounds read low",0.982
same,normalized growth,"locus YDL214C, strain PRR2, active compounds read low",0.997
same,normalized growth,"locus YDR052C, strain DBF4, active compounds read low",0.988
same,normalized growth,"locus YDR054C, strain cdc34, active compounds read low",0.983
same,normalized growth,"locus YDR226W, strain ADK1, active compounds read low",0.983
same,normalized growth,"locus YDR477W, strain SNF1, active compounds read low",0.992
same,normalized growth,"locus YER123W, strain YCK3, active compounds read low",0.975
same,normalized growth,"locus YER133W, strain GLC7, active compounds read low",0.993
same,normalized growth,"locus YFL009W, strain cdc4, active compounds read low",0.966
same,normalized growth,"locus YFL029C, strain CAK1, active compounds read low",0.986
same,normalized growth,"locus YFR003C, strain YPI1, active compounds read low",0.983
same,normalized growth,"locus YFR019W, strain FAB1, active compounds read low",0.971
same,normalized growth,"locus YFR028C, strain CDC14, active compounds read low",0.986
same,normalized growth,"locus YGR040W, strain KSS1, active compounds read low",0.987
same,normalized growth,"locus YGR052W, strain FMP48, active compounds read low",1.02
same,normalized growth,"locus YGR092W, strain DBF2, active compounds read low",0.985
same,normalized growth,"locus YHR030C, strain SLT2, active compounds read low",0.894
same,normalized growth,"locus YHR079C, strain IRE1, active compounds read low",0.904
same,normalized growth,"locus YHR082C, strain KSP1, active compounds read low",0.948
same,normalized growth,"locus YHR205W, strain SCH9, active compounds read low",0.916
same,normalized growth,"locus YIL147C, strain SLN1, active compounds read low",0.996
same,normalized growth,"locus YJL095W, strain BCK1, active compounds read low",0.956
same,normalized growth,"locus YJL128C, strain PBS2, active compounds read low",0.955
same,normalized growth,"locus YJL157C, strain FAR1, active compounds read low",0.985
same,normalized growth,"locus YJR016C, strain ILV3, active compounds read low",0.987
same,normalized growth,"locus YJR066W, strain TOR1 (second series), active compounds read low",0.566 (active)
same,normalized growth,"locus YJR066W, strain TOR1, active compounds read low",0.908
same,normalized growth,"locus YKL048C, strain ELM1, active compounds read low",0.995
same,normalized growth,"locus YKL067W, strain YNK1, active compounds read low",0.992
same,normalized growth,"locus YKL101W, strain HSL1, active compounds read low",0.993
same,normalized growth,"locus YKL193C, strain SDS22, active compounds read low",0.985
same,normalized growth,"locus YKL203C, strain TOR2, active compounds read low",1.04
same,normalized growth,"locus YLR113W, strain HOG1, active compounds read low",0.889
same,normalized growth,"locus YLR133W, strain CKI1, active compounds read low",1
same,normalized growth,"locus YLR403W, strain SFP1, active compounds read low",0.946
same,normalized growth,"locus YML070W, strain DAK1, active compounds read low",0.995
same,normalized growth,"locus YMR001C, strain CDC5, active compounds read low",0.992
same,normalized growth,"locus YMR205C, strain PFK2 (second series), active compounds read low",0.997
same,normalized growth,"locus YMR277W, strain FCP1, active compounds read low",0.983
same,normalized growth,"locus YNL006W, strain LST8, active compounds read low",0.996
same,normalized growth,"locus YNL020C, strain ARK1, active compounds read low",0.993
same,normalized growth,"locus YNL161W, strain CBK1, active compounds read low",0.981
same,normalized growth,"locus YNL183C, strain NPR1, active compounds read low",0.947
same,normalized growth,"locus YNL207W, strain RIO2, active compounds read low",0.993
same,normalized growth,"locus YNL222W, strain SSU72, active compounds read low",0.981
same,normalized growth,"locus YNL307C, strain MCK1 (second series), active compounds read low",0.988
same,normalized growth,"locus YOL078W, strain AVO1, active compounds read low",0.993
same,normalized growth,"locus YOL136C, strain PFK27, active compounds read low",0.976
same,normalized growth,"locus YOR061W, strain CKA2, active compounds read low",0.994
same,normalized growth,"locus YOR119C, strain RIO1, active compounds read low",1
same,normalized growth,"locus YOR231W, strain MKK1, active compounds read low",0.918
same,normalized growth,"locus YOR329C, strain SCD5, active compounds read low",0.985
same,normalized growth,"locus YPL031C, strain PHO85, active compounds read low",0.989
same,normalized growth,"locus YPL153C, strain RAD53, active compounds read low",0.97
same,normalized growth,"locus YPL204W, strain HRR25, active compounds read low",0.981
same,normalized growth,"locus YPL209C, strain IPL1, active compounds read low",0.989
same,normalized growth,"locus YPL256C, strain CLN2, active compounds read low",0.924
same,normalized growth,"locus YPR025C, strain CCL1, active compounds read low",0.986
same,normalized growth,"locus YPR106W, strain ISR1, active compounds read low",0.979
same,normalized growth,"locus YPR111W, strain DBF20, active compounds read low",0.977
same,normalized growth,"strain NNK1, active compounds read low",0.983
same,normalized growth,"strain TSCII, active compounds read low",0.982
